This excerpt belongs to a sample that is enriched for hits.
Tg IFNy HTS: blocks Toxoplasma gondii growth in the presence of IFN-gamma; Toxoplasma gondii growth in IFN-gamma-treated host cells; stronger effect = lower value; activity change, negative = inhibition, % (concentration not given with the values); 3.8% of 69,000 active; AID 1259416; in the data active = activity change below about -70%, passing the limit was not always enough;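 also: host cells are HeLa cells infected with Toxoplasma gondii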
Numbers stand for hits; - = inactive.

SMILES | Tg IFNy HTS
COc1ccc(Cl)cc1NC(=O)Cn1ncc2c(N3CCC(C)CC3)ncnc21 | -
Cc1ccc2c(c1)NC1(CCN(S(=O)(=O)c3cccc(F)c3)CC1)c1cccn1-2 | -
Cc1ccc(S(=O)(=O)N2CCOCC3(CCN(C)C3)C2)cc1F (stereo not given) | -
CN(C)C(=O)N[C@H]1CCO[C@]2(CCN(CCc3ccccc3)C2)C1 | -
CC(C)CNc1ccccc1C(=O)N1CCC(C(=O)O)CC1 | -
Cc1nc(-c2cc(C(=O)CCN3CCOCC3)c3ccccn23)cn1C | -
O=C(NCCCCc1ccccc1)c1ccccc1 | -82
CCN(CC)CCCNC(=O)c1cc2c(c3ccccc3n2CC2CC2)n1C | -77.5
O=C(O)c1[nH]ncc1CN1CCCC(c2[nH]ncc2-c2ccccc2)C1 (stereo not given) | -
CCC(Oc1ccc2c(c1)CCCC2)C(=O)NCCc1cnc[nH]1 (stereo not given) | -
O=C(Nc1ccc(Cl)cc1)Nc1ccccc1Sc1c(Cl)cncc1Cl | -97.0
COCC1CN(C(=O)COc2ccccc2)Cc2ncn(C)c21 (stereo not given) | -
COc1ccc(-c2nc(Nc3ccc(C)cc3)c3ccccc3n2)cc1 | -
CN1CC2CCCC(C1)C2CC(=O)Nc1cccc(F)c1 (stereo not given) | -
CN1CCN(CCC=C2c3ccccc3Sc3ccc(S(=O)(=O)N(C)C)cc32)CC1 | -
CN1CC2(CCN(C(=O)c3ccc4c(c3)OCO4)CC2)OCC1=O | -
C[C@@H]1CN([C@@H](C)CO)C(=O)c2cccc(NS(C)(=O)=O)c2O[C@@H]1CN(C)Cc1ccc(-c2ccccc2)cc1 | -
Cc1cc(C)n(-c2cccc(C(=O)N(C)Cc3nc(C4CC4)no3)c2)n1 | -
CC[C@@H]1C(=O)N(C)c2cnc(Nc3ccc(C(=O)NC4CCN(C)CC4)cc3OC)nc2N1C1CCCC1 | -76
COCC1(C(=O)N(Cc2cccc(Cl)c2)CC(C)C)CC1 | -
O=C(NCCc1c[nH]c2ccc(Cl)cc12)c1cc(-c2ccccn2)nc2ccccc12 | -
CC(=O)N1CCc2c(nnn2CC2CC2)C1COCc1ccccc1 (stereo not given) | -
CN(C)CC1CN(C(=O)c2cscn2)Cc2nccn2C1 (stereo not given) | -
COc1ccc(-c2cc(C(=O)NC3=NS(=O)(=O)c4ccccc43)nn2C)cc1 | -
O=C([C@H]1C[C@@H]2OCC[C@@H]2N(Cc2cccs2)C1)N1CCCO1 | -
SMILES | Tg IFNy HTS
CN(Cc1nc(-c2ccccc2)no1)C(=O)c1ccc(C#CC(C)(C)O)o1 | -
CCN1C(=O)N(Cc2cccc(OC)c2)C(=O)C12CCN(Cc1ccc(N3CCCC3)cc1)CC2 | -
Cc1cccc(N2CCn3c(Cn4cncn4)cnc3C2)n1 | -
c1csc(-c2nc(N3CCCCC3)no2)c1 | -
CCCCN(CC)C(=O)c1ccc(-c2nc(CN3CCN(c4ccccc4)CC3)c(C)o2)cc1 | -
CCCCOc1ccc(CNC(=O)c2ccc(-c3nc(CN4CCc5ccccc54)c(C)o3)cc2)cc1 | -93.5
CCc1ccccc1NC(=O)c1nnn(Cc2nc(-c3ccccc3)oc2C)c1C | -
Cc1cccc(CN2CC[C@@H]3C(=O)N(c4ccsc4)CCO[C@@H]3C2)n1 | -
CN1CCN(CCC2CCCCN2)CC1 (stereo not given) | -
Oc1cccc(Nc2ncnc3ccccc23)c1 | -
N#Cc1c(-c2ccccc2)cc(-c2ccccc2)nc1SCc1nnc(-c2ccccc2)o1 | -100.5
O=C(Nc1ccccc1)Nc1ccc(-n2ccc(C(F)(F)F)n2)cc1 | -80.9
CC(C)(C)c1cc(C(=O)NC2c3ccccc3Oc3ccccc32)cc(C(C)(C)C)c1 | -
COC(=O)c1cc2n(n1)CCCN(C(=O)c1nnn(Cc3ccccc3)c1C)C2 | -
COc1ccc(C(=O)Nc2cccc(-c3nc4ccccc4[nH]3)c2)cc1 | -
FC(F)(F)c1ccc(N2CCN(Cc3cc(Cl)cc4c3OCOC4)CC2)nc1 | -85
CN(CC(=O)Nc1cccnc1)S(=O)(=O)c1ccc(Cl)cc1 | -
CCc1ccc(OCc2ccccc2C(=O)Nc2ccc3nc(C)cc(N)c3c2)cc1 | -74.3
CCNC(=O)c1cccc(-c2ccc(F)cc2OC)c1 | -
CSc1ccc(Cl)c(C(=O)Nc2ccc(-c3nc(Cn4cccn4)c(C)o3)cc2)c1 | -93
CC(C)C[C@H](NC(=O)[C@H](Cc1ccccc1)NC(=O)c1cnccn1)B(O)O | -81
Cc1cc(C)cc(S(=O)(=O)N2CCC3(CC2)NCCN=C3NCc2ccc(C(F)(F)F)cc2)c1 | -
COc1ccc(-c2nc(Nc3ccc(CN4CCC(C)CC4)cc3)c3ccccc3n2)cc1 | -
N#Cc1cc2c(ccc3ccccc32)oc1=N | -

Assay outcomes (PubChem)
